# The campaign covered roughly 69,000 compounds. About 1,000 (1.4%) showed an effect of 50% or more. The entries come from a sample that favours strong results as a whole.
# System: Leishmania donovani
# Assay: Leishmania intramacrophage assay
# Type: functional, organism-based
# Design: scale not given: in the data most compounds retested in dose-response had high values
smiles,measurement,setting,value
CC1(C)CN(Cc2csc(CS(C)(=O)=O)n2)Cc2ccccc21,Percent Effect,"30.3 µM, […]",-3.043%
Cc1cccc(N2CCN(CCNC(=O)c3ccnn3C)CC2)c1,Percent Effect,"30 µM, 30.03 µM",32.04%
Fc1ccccc1C(CNc1ccncn1)N1CCCC1 (centres undefined),Percent Effect,"30.3 µM, […]",13.69%
Fc1ccc(C(CNc2ccncn2)N2CCCCC2)cc1 (centres undefined),Percent Effect,"30.3 µM, […]",33.33%
Fc1ccc(C(CNc2ccncn2)N2CCCC2)cc1 (centres undefined),Percent Effect,"30.3 µM, […]",64.07%
O=C(CCN1CCCCO1)NCc1cn2c(n1)SCC2,Percent Effect,"30.3 µM, […]",-7.597%
CC(CNC(=O)c1cnc[nH]1)Oc1ccc(Cl)cc1 (centres undefined),Percent Effect,"30.3 µM, […]",-8.982%
CS(=O)(=O)Cc1nc(CNc2ccc(F)c(F)c2)cs1,Percent Effect,"30.3 µM, […]",-2.721%
Cc1cc(C)n(CCCn2cncc2-c2ccc3c(c2)CC(C)N3C)n1.Cl (centres undefined),Percent Effect,"30.3 µM, […]",2.187%
Cc1nonc1OCCNC(=O)COc1ccc(F)cc1F,Percent Effect,"30.3 µM, […]",56.45%
Cc1noc(Cl)c1CC(=O)NCCOc1ccc(F)cc1F,Percent Effect,"30.3 µM, […]",8.93%
Cc1nonc1OCCNC(=O)COc1ccc(Cl)cc1Cl,Percent Effect,"30.3 µM, […]",19.12%
O=C(c1ccc(COc2ccc(Cl)cc2)o1)N1N=CCC1(O)C(F)(F)F (centres undefined),Percent Effect,"30.3 µM, […]",-74.85%
CCSCCC(C)N(C)C(=O)c1ccc(C)o1 (centres undefined),Percent Effect,"30.3 µM, […]",26.69%
Cn1ccnc1CN1CCc2c(COCC3CC3)nn(C)c2C1,Percent Effect,"30.3 µM, […]",17.02%
Cc1cc(CN2CC[C@@H]3[C@@H](CCC(=O)N3CCc3c[nH]cn3)C2)oc1C,Percent Effect,"30.3 µM, […]",21.24%
O=C(c1nnn(-c2ccccc2Cl)c1-c1ccccn1)N1CCSCC1,Percent Effect,"30.3 µM, […]",1.038%
COCC(=O)NC(C)c1sc(-c2ccccc2F)nc1C (centres undefined),Percent Effect,"30.3 µM, […]",18.86%
CC(=O)NCCC(=O)NC(C)c1sc(-c2ccccc2F)nc1C (centres undefined),Percent Effect,"30.3 µM, […]",-1.241%
CCC(=O)NCC(=O)NC(C)c1sc(-c2ccccc2F)nc1C (centres undefined),Percent Effect,"30.3 µM, […]",52.49%
CC(CNC(=O)Nc1cn[nH]c1)N1CCCC1 (centres undefined),Percent Effect,30 µM,4.879%
CC(=O)N(C)c1nc(CN2CCN(Cc3nccn3C)CC2)cs1,Percent Effect,"30.3 µM, […]",5.012%
O=S(=O)(c1c(Cl)nc2sccn12)N1CCC2(CCNCC2)C1,Percent Effect,"30.3 µM, […]",51.47%
O=S(=O)(c1c(Cl)nc2sccn12)N1CCCC2(CCNC2)C1 (centres undefined),Percent Effect,"30.3 µM, […]",49.51%
CN1CCCC2(CCN(S(=O)(=O)c3c(Cl)nc4sccn34)C2)C1=O (centres undefined),Percent Effect,"30.3 µM, […]",41%
CSCCc1n[nH]c2c1CN(S(=O)(=O)c1c(C)nn(C)c1C)CC2,Percent Effect,"30.3 µM, […]",-0.401%
CCCSc1ccccc1NC(=O)N1CCN(C(=O)c2ccc[nH]2)CC1,Percent Effect,"30.3 µM, […]",22.55%
c1ccc(-c2nc3c(c(NCc4n[nH]c5c4CCC5)n2)CCNC3)cc1,Percent Effect,"30.3 µM, […]",100.2%
c1ccc(-c2nc3c(c(NCc4nnc5n4CCC5)n2)CCNC3)cc1,Percent Effect,"30.3 µM, […]",11%
c1coc(-c2nc3c(c(NCc4n[nH]c5c4CCC5)n2)CCNCC3)c1,Percent Effect,"30.3 µM, […]",1.11%
Cc1ncsc1CN1CC(C)(C2CC2)CC1=O (centres undefined),Percent Effect,"30.3 µM, […]",-1.864%
CC(=O)N1CCC(C)(c2cc(C(=O)NCC(C)(C)C)nc(C)n2)CC1,Percent Effect,"30.3 µM, […]",-26.7%
Cc1n[nH]c2ncc(CNC3CCN(Cc4ccccn4)CC3)cc12.Cl,Percent Effect,"30.3 µM, […]",23.69%
Cc1[nH]c2ccc(CNC3CCN(Cc4ccccn4)CC3)cc2c1C,Percent Effect,"30.3 µM, […]",65.08%
Cc1cc(NC2CCN(Cc3ccccn3)CC2)n2nc(C)c(C)c2n1,Percent Effect,"30.3 µM, […]",27.06%
Cc1cc2[nH]c(=O)c(=O)[nH]c2cc1S(=O)(=O)NC1CCCCC1,Percent Effect,"30.3 µM, […]",4.835%
Cc1cc2nc(O)c(O)nc2cc1S(=O)(=O)NC1CC1,Percent Effect,"30.3 µM, […]",53.32%
Cc1cc2[nH]c(=O)c(=O)[nH]c2cc1S(=O)(=O)NC1CCC(C)CC1 (centres undefined),Percent Effect,"30.3 µM, […]",6.826%
O=C1CCCN1c1cccc(CNCc2nc(-c3ccco3)no2)c1,Percent Effect,"30.3 µM, […]",-19.6%
COc1nc2cc(C)ccc2cc1CN(C)Cc1n[nH]c2c1CCCC2,Percent Effect,"30.3 µM, […]",19.2%
Cc1ccc2nc(CN(C)Cc3n[nH]c4c3CCCCC4)[nH]c2c1C,Percent Effect,"30.3 µM, […]",99.15%
Cc1ccc2[nH]c(CN(C)Cc3n[nH]c4c3CCC4)nc2c1,Percent Effect,"30.3 µM, […]",65.71%
CN(Cc1cc2n(n1)CCNC2)Cc1n[nH]c2c1CCCCC2,Percent Effect,"30.3 µM, […]",33.41%
Cc1ccc2nc(CN(C)Cc3[nH]nc4c3CCC4)[nH]c2c1C,Percent Effect,"30.3 µM, […]",40.9%
Cc1ccc2[nH]c(CN(C)Cc3ccccc3C(=O)O)nc2c1,Percent Effect,"30.3 µM, […]",25.21%
CC(C)C(C(=O)N1CCN(c2ccncc2)CC1)n1cncn1 (centres undefined),Percent Effect,"30 µM, 30.03 µM",24.05%
CCOc1ccc(Cl)c(C(=O)N2CCCN(CC(N)=O)CC2)n1,Percent Effect,30 µM,-7.749%
N#Cc1cc2c(=O)n(CC(O)c3cccc(O)c3)ccc2[nH]c1=O (centres undefined),Percent Effect,"30.3 µM, […]",52.32%
N#Cc1cc2c(=O)n(CC(O)Cc3ccccc3)ccc2[nH]c1=O (centres undefined),Percent Effect,"30.3 µM, […]",33.38%
N#Cc1cc2c(=O)n(CC(O)C(F)(F)F)ccc2[nH]c1=O (centres undefined),Percent Effect,"30.3 µM, […]",28.06%
Cc1cnc(N2CCC3(CC(=O)N(Cc4csc(C)n4)C3)C2)nc1.O=C(O)C(F)(F)F (centres undefined),Percent Effect,"30.3 µM, […]",-11.16%
Cc1ccc(CN2CCC3(CC2)CCN(Cc2ccco2)CC3)cc1.O=C(O)C(F)(F)F.O=C(O)C(F)(F)F,Percent Effect,"30.3 µM, […]",86.21%
COCC(=O)N1CCC2(CCN(Cc3ccc(C)cc3)CC2)CC1.O=C(O)C(F)(F)F,Percent Effect,"30.3 µM, […]",16.03%
COCCC(=O)N1CCC2(CCN(Cc3cccc(F)c3)CC2)C1.O=C(O)C(F)(F)F,Percent Effect,"30.3 µM, […]",10.96%
CN1CCNC(=O)C12CCN(Cc1ccco1)CC2.O=C(O)C(F)(F)F.O=C(O)C(F)(F)F,Percent Effect,"30.3 µM, […]",23.48%
Cc1ccc(CN2CCOC3(CCN(CC4CCOC4)CC3)C2)cc1.O=C(O)C(F)(F)F.O=C(O)C(F)(F)F (centres undefined),Percent Effect,"30.3 µM, […]",54.23%
CN1CCOCC12CCN(Cc1ccoc1)CC2.O=C(O)C(F)(F)F.O=C(O)C(F)(F)F,Percent Effect,"30.3 µM, […]",10.68%
O=C(O)C(F)(F)F.c1cnc(N2CCOC3(CCN(CC4CCOC4)CC3)C2)nc1 (centres undefined),Percent Effect,"30.3 µM, […]",38.06%
COCCC(=O)N1CCC2(CCN(Cc3ccc(C)cc3)CC2)C1.O=C(O)C(F)(F)F,Percent Effect,"30.3 µM, […]",52.88%
COCCC(=O)N1CC2(CCN(Cc3cccc(Cl)c3)CC2)C1.O=C(O)C(F)(F)F,Percent Effect,"30 µM, 30.03 µM",20.28%
CC(=O)N1CCC12CCN(Cc1ccco1)CC2.O=C(O)C(F)(F)F,Percent Effect,"30.3 µM, […]",4.08%
Cc1ccc(CN2CCC3(CC2)CCN(Cc2ccoc2)CC3)cc1.O=C(O)C(F)(F)F.O=C(O)C(F)(F)F,Percent Effect,"30.3 µM, […]",75.99%
Cc1cc(C(=O)N2C[C@@H]3OCCN(CCN4CCCC4)[C@@H]3C2)c(C)o1.O=C(O)C(F)(F)F,Percent Effect,"30.3 µM, […]",6.684%
Cc1cc(C(=O)Nc2ccc3c(ccn3CCN3CCOCC3)c2)on1,Percent Effect,"30.3 µM, […]",-2.631%
CC(C)SCC(=O)N1CCc2c(nc(N(C)C)nc2N(C)C)C1,Percent Effect,"30 µM, 30.03 µM",7.439%
CC(C)C(C)(C#N)NC(=O)Cn1cc(C(N)=O)c(-c2ccccc2)n1 (centres undefined),Percent Effect,"30.3 µM, […]",-11.84%
CCOCC(=O)NCCn1ccc(-c2ccccn2)n1,Percent Effect,"30.3 µM, […]",14.51%
CCOc1ccc(Cl)cc1C(C(=O)O)N1CCOCC1 (centres undefined),Percent Effect,"30.3 µM, […]",26.6%
CC(Cn1cncc1-c1cnn(C2CCCCC2)c1)N1CCCCC1.Cl (centres undefined),Percent Effect,"30.3 µM, […]",20.46%
CC(O)CN1CCN(C(=O)CN(C)c2ccc(C#N)cn2)CC1 (centres undefined),Percent Effect,"30.3 µM, […]",-1.14%
COCCC(=O)N1CC2(CCN(Cc3ccncc3)CC2)C1,Percent Effect,"30.3 µM, […]",34.97%
O=C(O)C(F)(F)F.O=C(O)C(F)(F)F.c1cncc(-c2ccc3c(c2)CCC32CCN(Cc3nccs3)CC2)c1,Percent Effect,"30.3 µM, […]",20.15%
CN(C)CC(=O)N1CCC2(CCc3cc(-c4cccnc4)ccc32)CC1.O=C(O)C(F)(F)F.O=C(O)C(F)(F)F,Percent Effect,"30.3 µM, […]",37.66%
Cc1ccc(CN2CCCC3(CCN(Cc4ccoc4)CC3)C2)cc1.O=C(O)C(F)(F)F.O=C(O)C(F)(F)F,Percent Effect,"30.3 µM, […]",70.84%
O=C(O)C(F)(F)F.O=C(O)C(F)(F)F.c1cncc(-c2ccc3c(c2)CCC32CCN(Cc3ccco3)CC2)c1,Percent Effect,"30.3 µM, […]",59.2%
Cn1ccnc1CN1CCC2(CC1)CCN(Cc1ccoc1)C2.O=C(O)C(F)(F)F.O=C(O)C(F)(F)F,Percent Effect,"30.3 µM, […]",10.21%
O=C(O)C(F)(F)F.O=C(O)C(F)(F)F.O=C(O)C(F)(F)F.c1coc(CN2CCOC3(COCCN(Cc4ccncc4)C3)C2)c1 (centres undefined),Percent Effect,"30.3 µM, […]",52.19%
Cc1ccc(CN2CCOC3(COCCN(Cc4ccncc4)C3)C2)o1.O=C(O)C(F)(F)F.O=C(O)C(F)(F)F.O=C(O)C(F)(F)F (centres undefined),Percent Effect,"30.3 µM, […]",5.942%
Cc1ccc(CN2CCN(Cc3ccncc3)CC2=O)cc1,Percent Effect,"30.3 µM, […]",-11.56%
Cc1ccc(CN2CCC3(CCN(Cc4ccncc4)CC3)CC2)cc1,Percent Effect,"30.3 µM, […]",75.36%
CS(=O)(=O)N1CCOCC2(CN(Cc3ccco3)CCO2)C1.O=C(O)C(F)(F)F (centres undefined),Percent Effect,"30 µM, 30.03 µM",-12.04%
COCCN1CC[C@@H]2O[C@@H](COCC(=O)N3CCCC3)CC[C@@H]21.O=C(O)C(F)(F)F,Percent Effect,"30 µM, 30.03 µM",27.81%
CO[C@H]1CO[C@@]2(CCCN(C(=O)N(C)C)C2)C1,Percent Effect,"30.3 µM, […]",25.22%
O=C(NCCCn1nc2ccccn2c1=O)NCCC1CCC1,Percent Effect,"30.3 µM, […]",27.05%
CCNc1cc2c(nn1)CCN(C(=O)c1ccc3cc[nH]c3c1)C2,Percent Effect,"30 µM, 30.03 µM",18.46%
COc1cccc(-c2noc(-c3ccc(NCCCO)nc3)n2)c1OC,Percent Effect,"30.3 µM, […]",59.5%
CSCC[C@@H](CO)Nc1ccc(-c2nc(-c3ccccc3F)no2)cn1,Percent Effect,"30.3 µM, […]",-35.38%
COc1cccc(-c2noc(-c3ccc(NCCCN)nc3)n2)c1OC,Percent Effect,"30.3 µM, […]",10.02%
OC[C@@H]1CCCN1c1ccc(-c2nc(COc3ccccc3)no2)cn1,Percent Effect,"30.3 µM, […]",-6.4%
CN(C)CCNc1ccc(-c2nc(-c3ccccc3F)no2)cn1,Percent Effect,"30.3 µM, […]",51.45%
CN(C)CCNc1ccc(-c2nc(COc3ccccc3)no2)cn1,Percent Effect,"30.3 µM, […]",58.19%
CNCCNc1ccc(-c2nc(-c3cccc(OC)c3OC)no2)cn1,Percent Effect,"30.3 µM, […]",11.62%
CC(C)(CO)Nc1ccc(-c2nc(-c3ccccc3F)no2)cn1,Percent Effect,"30.3 µM, […]",-6.29%
CN(C)CCN(C)c1ccc(-c2nc(COc3ccccc3)no2)cn1,Percent Effect,"30.3 µM, […]",42.47%
